Here are results for 17 compounds from article PMC5540273 (PLoS ONE, 2017).

Among the test systems are PRKCH; PRKCI; PRKCQ; PRKD1; PRKD2; PRKD3; PRKG1; PRKG2; PRKX.
Settings in all cases: concentration: 1 μM, replicates: in singlicate; n = 1
The next assay relates to T1, PRKR.
T1 construct: gene EIF2AK2
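Note: KINOMEscan kinase panel screen.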

With `Cc1c(Cn2c(C)c(C)n3c(=O)cc(N4CCOCC4)nc23)cccc1C(F)(F)F` [GSK2328680], the “%Inh” value in the assay on PRKCH came out at 23%; with PRKCI, 0%; in the assay on PRKCQ it was 8%; in the assay with PRKD1, 0%; in the assay with PRKD2, 18%; in the assay with PRKD3 it was 8%. Moreover, the “%Inh” value in the assay on PRKG1 is on record as 5%; in the assay on PRKG2 it was 91.2%; in the assay with PRKR it was 0%; in the assay with PRKX it was 0%.
As for `COc1cccc(C2=C(Nc3cc(Cl)c(O)c(Cl)c3)C(=O)NC2=O)c1` [SB-390767], the “%Inh” value is 0% in the assay with PRKCH; 12% in the assay with PRKCI; 0% in the assay with PRKCQ; 0% with PRKD1; 0% in the assay with PRKD2; 100% with PRKD3. Also, the “%Inh” value came out at 0% with PRKG1, 0% in the assay on PRKG2, 0% in the assay with PRKR and 12% with PRKX.
Take `COc1ccc(Nc2nccc(N3CCC(NC(=O)C(C)c4ccc(Cl)cc4)C3)n2)cc1` (centres unmarked) [GSK1379735]: the “%Inh” value is reported as 24% in the assay with PRKCH; 0% with PRKCI; 23% with PRKCQ; 0% with PRKD1; 0% with PRKD2; 21% in the assay with PRKD3. The “%Inh” value in the assay with PRKG1 was 0%; with PRKG2, 80%; in the assay on PRKR, 0%; in the assay with PRKX, 22%.
For the compound `CC(=O)c1cccc(NC(=O)NC2CCN(c3ccnc(Nc4ccc(F)cc4)n3)C2)c1` (centres unmarked) [GSK1379710], the “%Inh” value in the assay with PRKCH amounted to 0%; in the assay with PRKCI it was 11%; with PRKCQ, 27%; with PRKD1, 0%; with PRKD2 it was 10%; with PRKD3 it was 9%. The “%Inh” value in the assay with PRKG1 came out at 0%; in the assay on PRKG2 it was 31%; in the assay on PRKR, 13%; in the assay on PRKX it was 32%.
In the case of `COc1ccc(Nc2nccc(N3CCC(NC(=O)c4cc5ccccc5s4)C3)n2)cc1` (centres unmarked) [GSK1379738], the “%Inh” value with PRKCH amounted to 0%; in the assay on PRKCI it was 15%; in the assay on PRKCQ, 7%; in the assay with PRKD1, 0%; in the assay on PRKD2 it was 12%; with PRKD3, 100%. For the same compound, the “%Inh” value in the assay with PRKG1 came to 0%; with PRKG2, 0%; in the assay on PRKR, 0%; in the assay on PRKX it was 12%.
Take `O=C1NC(=O)C(c2ccc(Cl)cc2)=C1Nc1cccc(Cl)c1` [SB-317651]: the “%Inh” value with PRKCH was 0%; in the assay on PRKCI it was 6%; in the assay with PRKCQ it was 11%; in the assay with PRKD1, 38%; with PRKD2, 0%; in the assay on PRKD3, 0%. Also, the “%Inh” value was determined as 3% with PRKG1, 0% in the assay with PRKG2, 0% in the assay with PRKR and 0% with PRKX.
In the case of `CNc1nc(-c2ccc3c(N)n[nH]c3c2)cc(N2C[C@@H](C(=O)Nc3ccccc3)CC[C@H]2C)n1` [GSK2298859], the “%Inh” value in the assay with PRKCH is on record as 0%; with PRKCI, 10%; in the assay on PRKCQ it was 0%; in the assay on PRKD1, 0%; in the assay on PRKD2, 20%; in the assay on PRKD3, 0%. Also, the “%Inh” value worked out at 18% in the assay with PRKG1, 32% in the assay with PRKG2, 0% with PRKR and 97% in the assay with PRKX.
With `CC(C)c1cc(-c2ccc3c(N)n[nH]c3c2)nc(N)n1` [GSK2250882], the “%Inh” value is reported as 0% in the assay on PRKCH; 10% with PRKCI; 6% with PRKCQ; 0% in the assay with PRKD1; 0% in the assay with PRKD2; 0% in the assay with PRKD3. Also, the “%Inh” value in the assay on PRKG1 is 24%; in the assay on PRKG2, 14%; in the assay on PRKR, 6%; in the assay with PRKX, 25%.
For the compound `CC(C)c1ccc(O)cc1Nc1ccnc2ccc(C(F)(F)F)cc12` [GW482059], the “%Inh” value in the assay with PRKCH stood at 28%; with PRKCI it was 18%; in the assay with PRKCQ, 0%; in the assay with PRKD1, 0%; with PRKD2, 2%; with PRKD3, 27%. The “%Inh” value with PRKG1 is given as 15%; in the assay with PRKG2, 0%; with PRKR, 0%; with PRKX it was 0%.
`COC(=O)c1cccc(NC(=O)NC2CCN(c3ccnc(Nc4ccc(OC)cc4)n3)C2)c1` (centres unmarked) [GSK1379746]: the “%Inh” value in the assay on PRKCH is 31%; in the assay on PRKCI, 13%; in the assay with PRKCQ, 0%; in the assay with PRKD1, 0%; in the assay with PRKD2, 0%; in the assay on PRKD3, 0%. In addition, the “%Inh” value with PRKG1, in the assay with PRKG2, with PRKR and in the assay with PRKX was 0% throughout.
In the case of `O=C(Nc1n[nH]c2nc(-c3cccs3)c(Br)cc12)C1CCCC1` [SB-743341], the “%Inh” value with PRKCH was 21%; in the assay on PRKCI, 21%; with PRKCQ, 32%; in the assay with PRKD1, 7%; in the assay on PRKD2, 0%; with PRKD3, 23%. Further, the “%Inh” value is reported as 4% in the assay with PRKG1, 0% in the assay on PRKG2, 0% with PRKR and 0% in the assay on PRKX.
In the case of `COC(=O)C(NC(=O)NC1CCN(c2ccnc(Nc3ccc(F)cc3)n2)C1)c1ccccc1` (centres unmarked) [GSK1379712], the “%Inh” value in the assay on PRKCH stood at 0%; with PRKCI, 24%; in the assay with PRKCQ, 3%; with PRKD1, 0%; in the assay on PRKD2, 14%; with PRKD3 it was 4%. Moreover, the “%Inh” value in the assay on PRKG1 turned out to be 0%; in the assay with PRKG2, 0%; with PRKR it was 0%; in the assay on PRKX, 12%.
Consider `O=C(Nc1n[nH]c2cc(-c3ccsc3)ccc12)C1CC1` [SB-732932], for which the “%Inh” value with PRKCH turned out to be 0%; in the assay on PRKCI, 0%; in the assay with PRKCQ, 41%; in the assay on PRKD1, 82%; in the assay on PRKD2, 0%; in the assay with PRKD3, 0%. Besides, the “%Inh” value in the assay on PRKG1 came out at 0%; in the assay on PRKG2, 8%; in the assay on PRKR, 0%; with PRKX it was 1%.
As for `CC(=O)c1c(C)c2cnc(Nc3ccc(N4CCNCC4)cn3)nc2n(C2CCCC2)c1=O`, the “%Inh” value in the assay on PRKCH came to 0%; in the assay with PRKCI it was 5%; in the assay with PRKCQ it was 0%; in the assay with PRKD1, 0%; in the assay on PRKD2, 0%; with PRKD3, 0%. In addition, the “%Inh” value was 9% in the assay on PRKG1, 0% in the assay on PRKG2, 0% in the assay with PRKR and 0% with PRKX.
Take `COc1ccc(CSc2nnc(-c3ccc4nccn4c3)o2)cc1C(F)(F)F`: the “%Inh” value was determined as 0% in the assay with PRKCH; 13% with PRKCI; 30% in the assay with PRKCQ; 0% in the assay on PRKD1; 5% in the assay on PRKD2; 1% in the assay with PRKD3. In addition, the “%Inh” value was 3% in the assay with PRKG1, 16% in the assay with PRKG2, 0% in the assay on PRKR and 34% in the assay on PRKX.
As for `Fc1ccc(-c2nc3n(c2-c2ccncc2)CCS3)cc1` [GI98581], the “%Inh” value worked out at 2% in the assay on PRKCH; 1% in the assay on PRKCI; 21% with PRKCQ; 0% in the assay with PRKD1; 6% in the assay on PRKD2; 20% in the assay with PRKD3. The “%Inh” value with PRKG1 was 39%; with PRKG2, 0%; in the assay with PRKR, 0%; in the assay on PRKX, 15%.
Consider `CN1c2ccc(-c3ccc(C(N)=O)cc3)cc2-c2[nH]ncc2S1(=O)=O`, for which the “%Inh” value is recorded as 0% with PRKCH; 4% in the assay on PRKCI; 5% with PRKCQ; 17% in the assay on PRKD1; 80% with PRKD2; 0% in the assay with PRKD3. Moreover, the “%Inh” value turned out to be 0% with PRKG1, 2% with PRKG2, 6% in the assay on PRKR and 0% with PRKX.
